In all, about 5,500 compounds went through this assay and about 2,000 (36%) were called active. Another 18% or so got no clear call; they are omitted. Rule as the data show it: active = normalized growth mostly below about 0.91 (no sharp cut-off); inconclusive = no clear call, values can overlap the other calls; inactive = mostly above about 0.92. The list shows a part of the results.
Assay: chemical genetic growth profiling, strain panel (AID 1159580);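 also: tested at 20 µM; growth read once vehicle control cultures reached saturation at 30 °C; 1 = growth at the plate median or of vehicle wells; lower values mean less growth of the strain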
Details: growth OD
[1] = S. cerevisiae deletion strains, locus YAL013W, strain DEP1, stronger effect = lower value
[2] = S. cerevisiae deletion strains, locus YBR229C, strain ROT2, stronger effect = lower value
[3] = S. cerevisiae deletion strains, locus YDL101C, strain DUN1, stronger effect = lower value
[4] = S. cerevisiae deletion strains, locus YDR150W, strain NUM1, stronger effect = lower value
[5] = S. cerevisiae deletion strains, locus YEL061C, strain CIN8, stronger effect = lower value
[6] = S. cerevisiae deletion strains, locus YGR078C, strain PAC10, stronger effect = lower value
[7] = S. cerevisiae deletion strains, locus YHR030C, strain SLT2, stronger effect = lower value
[8] = S. cerevisiae deletion strains, locus YJR043C, strain POL32, stronger effect = lower value
[9] = S. cerevisiae deletion strains, locus YJR075W, strain HOC1, stronger effect = lower value
[10] = S. cerevisiae deletion strains, locus YKL190W, strain CNB1, stronger effect = lower value
[11] = S. cerevisiae deletion strains, locus YLR039C, strain RIC1, stronger effect = lower value
[12] = S. cerevisiae deletion strains, locus YLR262C, strain YPT6, stronger effect = lower value
[13] = S. cerevisiae deletion strains, locus YMR263W, strain SAP30, stronger effect = lower value
[14] = S. cerevisiae deletion strains, locus YMR307W, strain GAS1, stronger effect = lower value
[15] = S. cerevisiae deletion strains, locus YNL153C, strain GIM3, stronger effect = lower value
[16] = S. cerevisiae deletion strains, locus YNL322C, strain KRE1, stronger effect = lower value
[17] = S. cerevisiae deletion strains, locus YPL055C, strain LGE1, stronger effect = lower value
[18] = S. cerevisiae deletion strains, locus YPL241C, strain CIN2, stronger effect = lower value

Measured: normalized growth

COc1ccc(/C=C/c2cc(O)cc(O[C@@H]3O[C@H](CO)[C@@H](O)[C@H](O)[C@H]3O)c2)cc1O
inactive: [1] 1 | S. cerevisiae deletion strains, locus YBR021W, strain FUR4, stronger effect = lower value 0.999 | [2] 1.01 | S. cerevisiae deletion strains, locus YCL029C, strain bik1, stronger effect = lower value 1.02 | S. cerevisiae deletion strains, locus YDL035C, strain GPR1, stronger effect = lower value 1.02 | S. cerevisiae deletion strains, locus YDL074C, strain BRE1, stronger effect = lower value 1.01 | [3] 1.02 | S. cerevisiae deletion strains, locus YDL134C, strain PPH21, stronger effect = lower value 1.01 | S. cerevisiae deletion strains, locus YDL185W, strain tfp1, stronger effect = lower value 1.02 | S. cerevisiae deletion strains, locus YDL192W, strain arf1, stronger effect = lower value 1.02 | S. cerevisiae deletion strains, locus YDR101C, strain arx1, stronger effect = lower value 1.01 | [4] 1.01 | S. cerevisiae deletion strains, locus YDR162C, strain NBP2, stronger effect = lower value 1.02 | S. cerevisiae deletion strains, locus YDR318W, strain mcm21, stronger effect = lower value 1.03 | S. cerevisiae deletion strains, locus YDR388W, stronger effect = lower value 1.01 | S. cerevisiae deletion strains, locus YDR502C, strain sam2, stronger effect = lower value 1.02 | [5] 1 | S. cerevisiae deletion strains, locus YER110C, stronger effect = lower value 1.03 | S. cerevisiae deletion strains, locus YER155C, strain BEM2, stronger effect = lower value 0.995 | S. cerevisiae deletion strains, locus YER167W, strain BCK2, stronger effect = lower value 1.03 | S. cerevisiae deletion strains, locus YGL078C, strain dbp3, stronger effect = lower value 1.02 | S. cerevisiae deletion strains, locus YGL086W, strain mad1, stronger effect = lower value 1.03 | S. cerevisiae deletion strains, locus YGL248W, strain PDE1, stronger effect = lower value 1.01 | [6] 1.03 | S. cerevisiae deletion strains, locus YGR135W, strain pre9, stronger effect = lower value 1.01 | S. cerevisiae deletion strains, locus YGR229C, strain SMI1, stronger effect = lower value 0.988 | S. cerevisiae deletion strains, locus YGR252W, strain gcn5, stronger effect = lower value 1.06 | [7] 1 | S. cerevisiae deletion strains, locus YHR079C, strain IRE1 (second series), stronger effect = lower value 1.02 | S. cerevisiae deletion strains, locus YHR094C, strain hxt1, stronger effect = lower value 1.02 | S. cerevisiae deletion strains, locus YHR129C, strain ARP1, stronger effect = lower value 1.01 | S. cerevisiae deletion strains, locus YHR200W, strain rpn10, stronger effect = lower value 1.03 | S. cerevisiae deletion strains, locus YIL066C, strain RNR3, stronger effect = lower value 1.02 | S. cerevisiae deletion strains, locus YIL073C, strain SPO22, stronger effect = lower value 1.06 | S. cerevisiae deletion strains, locus YIL125W, strain kgd1, stronger effect = lower value 0.999 | S. cerevisiae deletion strains, locus YIR030C, strain dcg1, stronger effect = lower value 1.01 | S. cerevisiae deletion strains, locus YJL095W, strain BCK1, stronger effect = lower value 1.01 | S. cerevisiae deletion strains, locus YJL134W, strain LCB3, stronger effect = lower value 1.01 | S. cerevisiae deletion strains, locus YJL168C, strain set2, stronger effect = lower value 1.01 | S. cerevisiae deletion strains, locus YJL187C, strain SWE1 (second series), stronger effect = lower value 1.01 | [8] 1.01 | [9] 0.973 | S. cerevisiae deletion strains, locus YKL009W, strain mrt4, stronger effect = lower value 1.03 | S. cerevisiae deletion strains, locus YKL068W, stronger effect = lower value 1.02 | S. cerevisiae deletion strains, locus YKL085W, strain MDH1 (second series), stronger effect = lower value 1.04 | S. cerevisiae deletion strains, locus YKL085W, strain MDH1, stronger effect = lower value 1.04 | [10] 1 | S. cerevisiae deletion strains, locus YKR001C, strain vps1, stronger effect = lower value 1.03 | [11] 1.04 | S. cerevisiae deletion strains, locus YLR058C, strain SHM2, stronger effect = lower value 1.01 | S. cerevisiae deletion strains, locus YLR102C, strain apc9, stronger effect = lower value 1.02 | [12] 1.05 | S. cerevisiae deletion strains, locus YLR268W, strain sec22, stronger effect = lower value 1.02 | S. cerevisiae deletion strains, locus YLR330W, strain CHS5, stronger effect = lower value 1.01 | S. cerevisiae deletion strains, locus YLR342W, strain FKS1 (second series), stronger effect = lower value 1.05 | S. cerevisiae deletion strains, locus YLR371W, strain rom2, stronger effect = lower value 1.01 | S. cerevisiae deletion strains, locus YLR418C, strain cdc73, stronger effect = lower value 0.987 | S. cerevisiae deletion strains, locus YML016C, strain PPZ1, stronger effect = lower value 1.02 | S. cerevisiae deletion strains, locus YML032C, strain rad52, stronger effect = lower value 1.01 | S. cerevisiae deletion strains, locus YML124C, strain tub3, stronger effect = lower value 1.01 | S. cerevisiae deletion strains, locus YMR078C, strain ctf18, stronger effect = lower value 1.02 | S. cerevisiae deletion strains, locus YMR223W, strain ubp8, stronger effect = lower value 1.03 | [13] 1.02 | [14] 1.04 | S. cerevisiae deletion strains, locus YNL067W, strain RPL9B, stronger effect = lower value 1.01 | S. cerevisiae deletion strains, locus YNL128W, strain TEP1, stronger effect = lower value 1.02 | [15] 1.02 | S. cerevisiae deletion strains, locus YNL233W, strain BNI4, stronger effect = lower value 1.01 | S. cerevisiae deletion strains, locus YNL250W, strain rad50, stronger effect = lower value 1.03 | S. cerevisiae deletion strains, locus YNL271C, strain bni1, stronger effect = lower value 1.03 | S. cerevisiae deletion strains, locus YNL298W, strain CLA4, stronger effect = lower value 1.03 | S. cerevisiae deletion strains, locus YNL307C, strain MCK1, stronger effect = lower value 1.03 | [16] 1.01 | S. cerevisiae deletion strains, locus YNR052C, strain pop2, stronger effect = lower value 1.01 | S. cerevisiae deletion strains, locus YOL006C, strain TOP1, stronger effect = lower value 1.08 | S. cerevisiae deletion strains, locus YOL012C, strain htz1 0.868 | S. cerevisiae deletion strains, locus YOL147C, strain pex11, stronger effect = lower value 1.01 | S. cerevisiae deletion strains, locus YOR061W, strain CKA2, stronger effect = lower value 1.02 | S. cerevisiae deletion strains, locus YOR069W, strain VPS5, stronger effect = lower value 1 | S. cerevisiae deletion strains, locus YOR136W, strain idh2, stronger effect = lower value 1.02 | S. cerevisiae deletion strains, locus YOR144C, strain elg1, stronger effect = lower value 1.01 | S. cerevisiae deletion strains, locus YOR184W, strain ser1, stronger effect = lower value 1.05 | S. cerevisiae deletion strains, locus YOR316C, strain cot1, stronger effect = lower value 1.02 | [17] 1.03 | [18] 1.01 | S. cerevisiae deletion strains, locus YPR119W, strain clb2, stronger effect = lower value 1.01 | S. cerevisiae deletion strains, locus YPR141C, strain kar3, stronger effect = lower value 1.03 | S. cerevisiae deletion strains, locus YPR163C, strain tif3, stronger effect = lower value 1.03 | S. cerevisiae deletion strains, locus YPR167C, strain met16, stronger effect = lower value 1.02 | S. cerevisiae deletion strains, strain wtn01, stronger effect = lower value 0.994 | S. cerevisiae strains, strain wild type, stronger effect = lower value 1.01

O=C(O)CCS(=O)(=O)/C=C/c1ccccc1
inactive: [1] 0.995 | [2] 0.989 | S. cerevisiae deletion strains, locus YCL061C, strain MRC1, stronger effect = lower value 1 | [3] 1.04 | [4] 0.984 | [5] 1 | [6] 1.02 | [7] 0.996 | S. cerevisiae deletion strains, locus YHR087W, strain rtc3, stronger effect = lower value 1.01 | S. cerevisiae deletion strains, locus YJL187C, strain SWE1, stronger effect = lower value 0.992 | [8] 0.989 | [9] 1 | [10] 0.979 | [11] 0.989 | S. cerevisiae deletion strains, locus YLR058C, strain SHM2 (second series), stronger effect = lower value 0.982 | S. cerevisiae deletion strains, locus YLR085C, strain ARP6, stronger effect = lower value 0.988 | [12] 1 | S. cerevisiae deletion strains, locus YML094W, strain GIM5, stronger effect = lower value 1.11 | S. cerevisiae deletion strains, locus YMR219W, strain ESC1, stronger effect = lower value 0.991 | [13] 0.955 | [14] 0.951 | [15] 1.01 | S. cerevisiae deletion strains, locus YNL298W, strain CLA4 (second series), stronger effect = lower value 0.997 | [16] 0.992 | S. cerevisiae deletion strains, locus YNR030W, strain Alg12, stronger effect = lower value 1.03 | [17] 1.02 | [18] 1.12 | S. cerevisiae deletion strains, locus YPR135W, strain CTF4, stronger effect = lower value 1.08

Reference: PubChem BioAssay AID1159580 (chemical genetic matrix, 2015)
